Assay outcomes deposited in PubChem BioAssay by National Center for Advancing Translational Sciences (NCATS).
In the library only some 19% were active in any assay of this set; here they are far more common.
HT1080 IDH1KD tx – HT-1080 IDH1 knockdown cell toxicity (counter line); 360,000 tested, 2% active; Potency, µM (titrated, usually from 46.1 µM), usual class: cytotoxic; HT-1080 IDH1 knockdown viability, ATP luminescence, 48 h
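Cytotoxicity counter-line: IDH1KD HT-1080, 48 h, CellTiter-Glo. Curves classed by r2, magnitude and activity.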
HT1080NT lethal – kills 2HG-producing HT-1080-NT fibrosarcoma cells | HT-1080-NT fibrosarcoma viability, CellTiter-Glo ATP luminescence, 48 h | AID 686970 | 360,000 tested, 1.6% active | Potency, µM (top dose mostly 46.1 µM), usual class: cytotoxic;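 further: NT is the 2HG producing partner of a matched IDH1 knockdown line; nearly all actives have a fitted effect of over 55% in size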
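Viability of the 2HG-overproducing fibrosarcoma line after 48 hours of compound exposure at 37 degrees C was determined by luminescence with CellTiter-Glo, and concentration-effect curves were then fitted and categorized.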
DT40 TDP1 CPT – DT40-hTDP1 cell growth loss with CPT | chicken DT40 Tdp1-/-;hTDP1 cells + 20 nM CPT, ATP luminescence, 48 h | Potency, µM (highest dose often 46.2 µM), usual class: inhibitors | 420,000 tested, 12% active | AID 686979; further: nearly all actives have a fitted effect of over 55% in size
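Cell growth measured by CellTiter-Glo luminescence after a minimum 48 h, 37 C compound exposure with 20 nM CPT in Tdp1-knockout DT40 cells stably expressing hTDP1, seeded 400/well; qHTS titration format.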
TDP1 cell noCPT – qHTS for Inhibitors of human tyrosyl-DNA phosphodiesterase 1 (TDP1): qHTS in cells in absence of CPT | Potency, µM (doses to about 46.2 µM), hits mostly inhibitors | AID 686978, 2013 | 420,000 tested, 15% active | DT40 Tdp1-/- hTDP1 cells, no CPT, ATP luminescence, 48 h; further: nearly all actives have a fitted effect of over 55% in size
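Readout: luminescence from CellTiter-Glo after 30 min in the dark at RT. Cells: DT40 Tdp1-/- with stable hTDP1, 400/well. Exposure: compounds alone, ≥48 hr, 37 °C.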
IL1B secr inh – inhibitors of inflammasome signaling (IL-1 beta secretion); 360,000 tested, 4.7% active; AID 743279; THP-1 LPS/ATP IL-1B secretion, AlphaLISA, 16 h; active compounds read low; activity change, % at 57.5 µM; in the data active means activity change below about -50%; inconclusive means mostly about -30% to -49%
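THP-1 cells pretreated 1 hr with compounds (up to 57.5 uM final), then stimulated with LPS (250 ng/mL final) plus ATP (1.25 mM final); secreted IL-1B measured by AlphaLISA after 16 hr, decreased signal indicating inhibition.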
Numbers stand for hits; – = inactive; ? = inconclusive; · = no result shown; ! = not confirmed by another sample; [ ] = dose if it differs, or a comment. Unless noted, the call rests on the fitted dose curve; in most records, active means well fitted curve in the direction sought with a large enough effect; inconclusive means small, poorly fitted or top-dose-only effect, or another doubt; inactive means no such curve, though single readings can be large; an effect the other way counts as inactive or inconclusive.

SMILES	HT1080 IDH1KD tx	HT1080NT lethal	DT40 TDP1 CPT	TDP1 cell noCPT	IL1B secr inh
CCOC(=O)c1c(NC(=O)CCC(=O)O)sc2c1CCCCC2	–	–	?	?	–
O=C(CN(CCc1ccccc1)C(=O)c1csnn1)NC1CCCC1	–	–	–	–	–
O=C(O)CSc1cc(NS(=O)(=O)c2ccc(Cl)cc2)c2ccccc2c1O	26µM	?	4.6µM	2.3µM	-84
COCCn1c(=O)c(-c2ccccc2)nc2cnc(N3CCNCC3)nc21	·	·	–	–	·
CCOc1cc(/C=C2/C(=O)ON=C2C)ccc1OCc1ccccc1F	?	–	?	?	-100
Cc1cccc2cc(CN(Cc3ccco3)C(=O)Nc3cccc(C#N)c3)c(Cl)nc12	11µM	?	?	?	?
Cc1csc(NC(=O)CSc2nc(=O)n(CCN(C)C)c3c2CCCC3)n1	–	–	–	–	–
O=C(CSc1nnc(-c2ccco2)n1CC1CCCO1)c1ccc(F)cc1 (stereo not drawn)	?	–	18µM	21µM	–
Cc1ccc(-c2cc(C(=O)Oc3ccc(C#N)cc3)no2)cc1	·	·	–	?	·
O=C(COC(=O)/C=C/c1cccc(C(F)(F)F)c1)NCCN1C(=O)CSC1=O	–	–	–	?	–
COc1ccc(OC)c2sc(N3CCN(C(=O)c4ccco4)CC3)nc12	·	·	–	–	·
O=C(NCC(O)c1ccc([N+](=O)[O-])cc1)c1cccc(S(=O)(=O)N2CCCC2)c1 (stereo not drawn)	–	–	–	–	–
CCN(c1ccccc1)S(=O)(=O)c1ccc(C(=O)NC2CCN(Cc3ccccc3)CC2)cc1	?	–	8.2µM	7.3µM	?
COc1ccc(OC)c(NC(=O)CN2C(=O)COc3ccc(S(=O)(=O)N4CCCC4)cc32)c1	–	–	?	?	–
CCN(CC)S(=O)(=O)c1cccc(NC(=O)COC(=O)c2cccs2)c1	–	–	–	–	–
COc1ccc2c(c1)OC[C@H]1[C@H]2N2C(=O)c3ccc(C)cc3NC(=O)[C@@]2(C)[C@H]1c1ccccc1	?	–	23µM	?	?
Cc1ccc2cc(C#N)c(N3CCCN(C(=O)C4CCCO4)CC3)nc2c1C (stereo not drawn)	–	–	?	?	?
Cc1cnc(NC(=O)Cc2ccc(S(=O)(=O)N3CCOCC3)s2)s1	–	–	–	?	–
COc1ccc(-c2csc(NC(=O)CS(=O)(=O)c3ccccc3)n2)c(OC)c1	–	–	?	?	?
C[C@@H]1CCCCO[C@H](CN(C)Cc2ccc3c(c2)OCO3)[C@H](C)CN([C@@H](C)CO)C(=O)c2cc(NC(=O)c3ccccc3)ccc2O1	?	?	26µM	21µM	–
CCOc1ccc(NC(=O)N(C2CCCCCC2)C2CCN(C(C)=O)CC2)cc1	–	–	–	–	–
CCOC(=O)c1c(-c2cccs2)csc1N	–	–	–	–	–
O=C(Nc1ccccc1C(=O)Nc1nnc(C(F)(F)F)s1)c1ccccc1	4.6µM	3.3µM	2.9µM	4.1µM	·
Clc1ccccc1CSc1nncn1NC/C=C/c1ccccc1	–	–	?	?	?
CC(C)c1nc(SCC(=O)Nc2ccc(N3CCOCC3)cc2)c2ccccc2n1	–	–	15µM	?	–
SMILES	HT1080 IDH1KD tx	HT1080NT lethal	DT40 TDP1 CPT	TDP1 cell noCPT	IL1B secr inh
O=c1c2ccccc2ncn1-c1ccc(Cl)c(Cl)c1	–[9.24 µM]	–	–	–	–
COc1ccc(S(=O)(=O)c2c(C(=O)c3ccc(C)c(C)c3)cnc3ccc(F)cc23)cc1	·	·	7.31µM	6.51µM	·
Cc1ccc(S(=O)(=O)Nc2ccc(NC(=O)c3cccs3)cc2)cc1	–	–	?	?	?
COc1ccccc1N(CC(=O)Nc1ccccc1C(F)(F)F)S(=O)(=O)c1cccs1	–	–	?	?	–
COc1ccccc1N1CCN(C(=O)C2CCN(S(=O)(=O)c3ccc4c(c3)CC(C)N4C(=O)C3CC3)CC2)CC1 (stereo not drawn)	–	–	?	?	-52.6
Oc1ccc(C[C@@H]2CNCCN2CCc2cccc3ccccc23)cc1	–	–	15µM	21µM	?
CCOc1cccc(C(=O)NC(=S)Nc2cccc(NC(=O)c3ccccc3Cl)c2)c1	–	–	?	21µM	?
CCn1c(CCl)nc2cc(S(=O)(=O)N3CCOCC3)ccc21	–	–	7.3µM	2.9µM	-101
CC(=O)N1CCC(Nc2ccc(C)cc2)CC1	–	–	–	–	–
CC(Sc1nc2ccccc2c(=O)n1CCc1ccc(S(N)(=O)=O)cc1)C(=O)NC(N)=O (stereo not drawn)	–	–	–	?	?
CCCCNC(=O)c1nn(-c2ccc(C)cc2)c(=O)n(C)c1=O	·	·	–	–	·
Fc1cccc(NC(=S)NNc2c3ccccc3nc3ccccc23)c1	21µM	?	1.3µM	0.92µM	–
COc1ccccc1NC(=O)c1ccc(NC(=O)c2cc3c(s2)CCC3)cc1	–	–	?	16µM	–
COn1c(SCc2ccc(C)cc2C)nc2ccccc2c1=O	?	–	20.6µM	18.4µM	–
CCCn1c2ccccc2c2cnn(CC(=O)N(CCCOC(C)C)Cc3ccco3)c(=O)c21	·	·	16.4µM	16.4µM	·
COc1ccc(CCN(C(=O)C(F)(F)F)C(C(=O)NC2CCCCC2)c2cccs2)cc1 (stereo not drawn)	–	–	7.3µM	4.6µM	–
COc1ccc(NC(=O)Cn2c(SCc3ccc(C)cc3)nc3cccnc32)c(OC)c1	·	·	15µM	?	·
CC(C)C(=O)N(c1cc2sc(=O)oc2c2ccccc12)S(=O)(=O)c1cccs1	?	11µM	18µM	12µM	–
Cc1cccc(C)c1-n1ncc(C(=O)NCCCN2CCC(C)CC2)c1C1CCN(C(=O)OC(C)(C)C)CC1	·	·	?	21µM	·
CCCc1[nH]nc2c1C(c1ccsc1)C(C#N)=C(N)O2 (stereo not drawn)	20.6µM	?	16.4µM	?	-228.2
CC(C)c1ccc(N=C2NN=C(c3cccs3)CS2)cc1	?	?	?	?	–
CCc1ccc(-c2nc(CN3CCC(C(=O)NCCc4ccc(Cl)cc4)CC3)c(C)o2)cc1	·	·	–	?	·
O=C(c1ccc([N+](=O)[O-])o1)N1CCN(c2nc3ccc(F)cc3s2)CC1	–	–	20.6µM	23.1µM	–
C(=C\c1ccnc2ccccc12)/c1ccc(-[n+]2cc[n+](-c3ccc(/C=C/c4ccnc5ccccc45)cc3)cc2)cc1	·	·	5.6µM	5µM	·
C[C@@H]1CN([C@H](C)CO)C(=O)Cc2cc(NC(=O)Nc3ccccc3)ccc2O[C@@H]1CN(C)Cc1ccc2c(c1)OCO2	–	–	?	?	-64
SMILES	HT1080 IDH1KD tx	HT1080NT lethal	DT40 TDP1 CPT	TDP1 cell noCPT	IL1B secr inh
COc1ccc(CN(C)S(=O)(=O)c2nnc(NC(=O)C(C)C)s2)cc1OC	·	·	12µM	10µM	·
NC(=O)CSc1nc2cc(S(=O)(=O)N3CCOCC3)ccc2o1	–	–	–	–	–
O=C(C1CCCCC1)N1CCN(c2nc(-c3ccc(F)cc3)cs2)CC1	–	–	?	?	–
COc1ccc(NC(=O)C2(C)CCN2Cc2ccc(C(C)C)cc2)cc1OC (stereo not drawn)	–	–	18.4µM	23.1µM	–
Cc1ccc(Cl)cc1Nc1nc(-c2sc(NC(=O)c3ccco3)nc2C)cs1	?	?	?	?	–
Cc1ccc(C(=O)NNC(=O)/C=C\C(=O)O)cc1	–	–	–	–	–
